In the library only some 2.2% were active in any assay of this set; here they are far more common.
TRPM1 prom inh: reduces MITF-dependent TRPM1 promoter luciferase signal; 330,000 compounds, 0.83% hits; inhibition, % at 12.5 µM; SK-MEL-5 TRPM1 promoter luciferase, 24 h;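 active = mean inhibition across replicates of 60% or more, whatever share of single replicates reaches that level; inconclusive = some that reach 60%, reason not given; inactive = mean inhibition across replicates below 60%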
EBV LMP1 NFkB: reduces LMP1-driven NF-kappaB luciferase signal. LMP1-induced NF-kappaB luciferase reporter cells, luminescence. inhibition, % at 12.5 µM. 350,000 compounds, 0.69% hits; in the data active = inhibition above about 41%; inconclusive = no clear call, values can overlap the other calls;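 note: 0% = neutral control wells and 100% = reference inhibitor control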
LGR2 inh: blocks bursicon-induced cAMP signaling via Drosophila LGR2; AID 720647; HEK293 LGR2, CRE-luciferase, bursicon-stimulated, 4 h; inhibition, % at 9.99 µM; 380,000 compounds, 0.35% hits;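 active = drop in luminescence signal, shown as inhibition above about 50% in the replicate tests, limit read from the data, passing the limit was not always enough; inconclusive = probably only some replicates passing the limit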;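 note: agonist challenge used bursicon conditioned medium at about half maximal strength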
EWS-Fli inh: EWS/Fli transcriptional activity inhibition | AID 651661 | inhibition, % at 12.6 µM | 350,000 compounds, 0.67% hits | A673 NR0B1-luciferase reporter, viability-normalised;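 active = mean inhibition of at least 50% after viability correction, with every replicate also passing that limit; inconclusive = mean reaches 50% but only one of two replicates passes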;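 note: firefly luciferase signal divided by Alamar Blue viability fluorescence both relative to DMSO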
Shn3 inh set2: inhibitors of Schnurri-3 3'UTR reporter in osteoblasts; Clone20 osteoblast Shn3 3'UTR firefly luciferase, 24 h; 360,000 compounds, 0.52% hits; inhibition, % at 12.5 µM;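 active = mean inhibition of at least 75% with every replicate also reaching 75%; inconclusive = mean inhibition at least 75% but some replicate below; inactive = mean inhibition below 75%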;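 note: 0% = median of neutral control wells and 100% = pilot-screen positive control compound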
PAX8 inh HTS: inhibitors of PAX8 transcriptional activity in RMG-I cells; 360,000 compounds, 1.2% hits; RMG-I TPO-luciferase reporter, SteadyGlo, 24 h; inhibition, % at 12.6 µM;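 active = mean replicate inhibition at least 60% with every replicate also reaching 60%; inconclusive = only one of the two criteria is met; inactive = mean below 60% and not all replicates reaching 60%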;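 note: luciferase light reporting Pax8 driven TPO promoter activity; plate controls were median of neutral control wells for no effect and mitoxantrone controls for full effect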
* hit, by the source's call; ! = not active in a repeat.

What do the screens show for `COc1ccc(CNC(=O)COC(=O)[C@@H]2CCCN2C(=O)c2cccs2)cc1`?
TRPM1 prom inh: 3; EBV LMP1 NFkB: 45*; LGR2 inh: -6; EWS-Fli inh: -5; Shn3 inh set2: 9; PAX8 inh HTS: 2

What do the screens show for `O=C(C1CCOCC1)N1C[C@H]2[C@@H](c3ccccc31)[C@H](CO)N2C(=O)Cc1ccccc1`?
LGR2 inh: -2; EWS-Fli inh: 2; PAX8 inh HTS: 5

What do the screens show for `CCOC(=O)c1cc2sccc2n1CC(=O)N1c2ccccc2CC1C` (configuration not stated)?
TRPM1 prom inh: 63*; EBV LMP1 NFkB: 6; LGR2 inh: 8; Shn3 inh set2: -5

Results for O=C(C1CCCC1)N1CC2(C1)[C@H](c1ccccc1)[C@@H](CO)N2Cc1ccccc1F ?
LGR2 inh: -13; EWS-Fli inh: 3

Results for C[C@@H]1CN([C@@H](C)CO)C(=O)c2cc(NC(=O)Nc3ccc(C(F)(F)F)cc3)ccc2O[C@@H](C)CCCCO[C@H]1CN(C)C(=O)Nc1ccccc1 ?
LGR2 inh: -5

What do the screens show for `COc1ccc(C)cc1S(=O)(=O)Nc1cccc(-c2cn3cccnc3n2)c1`?
TRPM1 prom inh: 3; EBV LMP1 NFkB: 3; LGR2 inh: 4; Shn3 inh set2: 16; PAX8 inh HTS: 9

Results for Cc1ccc(C(=O)O/N=C(\N)c2ccccn2)cc1C ?
TRPM1 prom inh: 52; EBV LMP1 NFkB: 56*; LGR2 inh: 98*; EWS-Fli inh: 74*; Shn3 inh set2: 45; PAX8 inh HTS: 83*

What do the screens show for `O=C(Nc1ccc(Cl)c(C(F)(F)F)c1)NC1CC2CCCC(C1)N2Cc1ccccc1` (configuration not stated)?
LGR2 inh: 82*; EWS-Fli inh: 18; PAX8 inh HTS: 29

How did Cc1ccc(S(=O)(=O)N[C@H]2CC[C@H](CCNC(=O)Cc3ccccn3)O[C@@H]2CO)cc1 do in these assays?
LGR2 inh: 8; EWS-Fli inh: 3; PAX8 inh HTS: -3

What do the screens show for `COCC(=O)Nc1ccc2c(c1)OC[C@@H](C)N(Cc1ccccc1OC)C[C@@H](C)[C@@H](OC)CN(C)C2=O`?
LGR2 inh: 0; EWS-Fli inh: 18

What do the screens show for `Cc1ccc(-n2nc3c(N4CCC(C(=O)NCCc5ccccc5C)CC4)nnc(C)c3c2C)cc1`?
TRPM1 prom inh: 94*; EBV LMP1 NFkB: -3; Shn3 inh set2: 18

How did CCCCC[C@H]1CN(Cc2ccc(OC)cc2)C(=O)[C@@H]1CC(=O)NCc1ccccc1 do in these assays?
TRPM1 prom inh: 52; EBV LMP1 NFkB: 9; LGR2 inh: -3; EWS-Fli inh: -1; Shn3 inh set2: 89*; PAX8 inh HTS: -11

Results for COc1cccc2sc(Nc3nc(-c4cc5ccccc5oc4=O)cs3)nc12 ?
TRPM1 prom inh: -1; EBV LMP1 NFkB: 9; LGR2 inh: 14; Shn3 inh set2: 5; PAX8 inh HTS: 2

How did S=C(NN=C(c1ccccc1)c1ccccn1)N(Cc1ccccn1)Cc1ccccn1 do in these assays?
TRPM1 prom inh: 83*; EBV LMP1 NFkB: 63*; LGR2 inh: 13; EWS-Fli inh: 7; Shn3 inh set2: 91*

How did O=C(O)CCCN1C(=O)/C(=C\C(Cl)=C\c2ccccc2)SC1=S do in these assays?
TRPM1 prom inh: 66*; EBV LMP1 NFkB: -27; LGR2 inh: -5; EWS-Fli inh: inconclusive; Shn3 inh set2: 6; PAX8 inh HTS: 115*

How did CN(Cc1ccccc1)N=Nc1nc[nH]c1C(N)=O do in these assays?
LGR2 inh: 1; EWS-Fli inh: 0; Shn3 inh set2: -13; PAX8 inh HTS: 87*

What do the screens show for `CSc1ccc(/C=C/C(=O)Nc2ccccc2)cc1`?
TRPM1 prom inh: -47; EBV LMP1 NFkB: 0; LGR2 inh: 77*; EWS-Fli inh: 5; Shn3 inh set2: 46; PAX8 inh HTS: -38

What do the screens show for `O=C(Nc1ccc2nc(-c3ccc4nc[nH]c4c3)[nH]c2c1)c1cccs1`?
TRPM1 prom inh: 10; EBV LMP1 NFkB: -5; Shn3 inh set2: -2; PAX8 inh HTS: 68*

How did Cc1noc(C)c1S(=O)(=O)Nc1ccc2c(c1)C(=O)N([C@H](C)CO)C[C@H](C)[C@H](CN(C)Cc1ccc(Cl)c(Cl)c1)OCCCC[C@@H](C)O2 do in these assays?
LGR2 inh: -24; EWS-Fli inh: -1; PAX8 inh HTS: -12

Results for Cc1cccc(OCC(=O)Nc2ccc3c(c2)nc(CCN2CCN(c4ccccn4)CC2)n3C)c1 ?
TRPM1 prom inh: 38; EBV LMP1 NFkB: 13; LGR2 inh: 15; Shn3 inh set2: 38; PAX8 inh HTS: 71*

How did CCCCC1Cc2[nH]c(=S)[nH]c(=O)c2C(c2ccc3ccccc3c2)O1 (configuration not stated) do in these assays?
LGR2 inh: -11; EWS-Fli inh: 5; PAX8 inh HTS: 9

Results for Cc1cccc(S(=O)(=O)N2[C@@H]3CNC[C@H]2C3c2ccc(-c3ccncc3)cc2)c1 (some centres not stated) ?
LGR2 inh: -9; EWS-Fli inh: 65*!; PAX8 inh HTS: -2

Results for CCNC(=O)Nc1ccc2c(c1)C(=O)N(C)[C@@H]1CC[C@H](CC(=O)N[C@@H](C)c3ccccc3)O[C@H]1CO2 ?
LGR2 inh: -12; EWS-Fli inh: -11; PAX8 inh HTS: 2

How did Cc1ccc(OCC(=O)NNC(=S)NC(=O)C2CCCCC2)c(C)c1 do in these assays?
TRPM1 prom inh: 10; EBV LMP1 NFkB: 45*; Shn3 inh set2: 32

Results for CC(C)(C)c1ccc(-n2nc(C(N)=O)c(O)cc2=O)cc1 ?
TRPM1 prom inh: 11; EBV LMP1 NFkB: 0; LGR2 inh: -10; EWS-Fli inh: 6; Shn3 inh set2: 0; PAX8 inh HTS: 38

What do the screens show for `COc1ccc2c3c(n(C)c2c1)[C@H](CO)N(C(=O)CN(C)C)CC31CN(S(C)(=O)=O)C1`?
LGR2 inh: -2; EWS-Fli inh: 3

How did Cc1ccccc1S(=O)(=O)N1C[C@H](O)COC[C@H]2O[C@@H](CC(=O)N3CCN(C)CC3)CC[C@@H]21 do in these assays?
LGR2 inh: 12; EWS-Fli inh: -4; PAX8 inh HTS: -25
